Bioassay records as filed in PubChem.
Sampled rows, rich in hits. Any-hit rate of the full collection: about 10%.
Sfp inh: Sfp phosphopantetheinyl transferase inhibition | Q9F4F7 | Biochemical Sfp PPTase activity, qHTS | Potency, µM, most hits filed as inhibitors | hit rate 3.5% among 310,000 | AID 1490;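 note: the enzyme is Sfp with the accession as filed and its product quenches rhodamine fluorescence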
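Step 1, compound plus 15 nM Sfp-PPTase, 15 min, room temperature. Step 2, add rhodamine-CoA (5 uM) and BHQ-2-YbbR (12.5 uM). Step 3, read 525/598 nm fluorescence at 0 and 30 min.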
Mm-Cpn inhibitor: blocks the Methanococcus maripaludis chaperonin Mm-Cpn | hit rate 0.031% among 330,000 | Potency, µM (top dose mostly 76.9 µM), hits mostly inhibitors | purified Mm-Cpn ATPase, ADP Transcreener TR-FRET; note: nearly all actives have a fitted effect of over 80% in size
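Eu-cryptate anti-ADP/ADP-d2 competition gives a ratio inversely related to ADP. Enzyme at 25 nM was pre-exposed to compound for 10 min, then given 10 uM ATP for 30 min, 37°C throughout.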
VDR inhibitor: inhibitors of human vitamin D receptor | P11473 | VDR-SRC2-3 peptide fluorescence polarization, 2 h | Potency, µM, hits mostly inhibitors | hit rate 0.93% among 400,000 | AID 504847
Target sequence (P11473 whole entry, looked up): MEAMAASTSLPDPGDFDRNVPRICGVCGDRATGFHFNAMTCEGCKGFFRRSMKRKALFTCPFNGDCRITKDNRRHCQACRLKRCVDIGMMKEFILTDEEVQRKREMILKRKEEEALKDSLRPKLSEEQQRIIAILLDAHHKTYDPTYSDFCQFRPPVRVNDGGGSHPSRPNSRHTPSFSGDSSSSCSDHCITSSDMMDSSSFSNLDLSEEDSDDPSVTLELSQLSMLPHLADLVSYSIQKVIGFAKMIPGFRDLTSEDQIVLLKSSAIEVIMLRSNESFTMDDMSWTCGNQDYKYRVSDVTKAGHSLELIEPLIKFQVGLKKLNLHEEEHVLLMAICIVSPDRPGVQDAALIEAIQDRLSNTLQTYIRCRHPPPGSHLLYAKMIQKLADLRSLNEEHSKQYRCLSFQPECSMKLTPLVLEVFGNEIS
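Fluorescence polarization assay of small-molecule disruption of VDR binding to coregulator peptide SRC2-3. Compounds and controls pin-transferred, then read after 2 h incubation at ambient room temperature.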
CCT modulator: changes cytosolic chaperonin activity. activity change, % (test concentration not listed), hits read low. AID 651819. hit rate 0.3% among 360,000. purified chaperonin ATPase assay, HTRF ADP detection, 30 min; in the data active = activity change below about -30%
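TRiC (40 or 20 nM final, by batch activity) in 30 mM Tris pH 7.4, 100 mM KCl, 5 mM MgCl2, 1 mM DTT was treated with compound at 76 uM single dose, then 10 uM ATP, 30 min at 37 °C. ADP was read by HTRF Transcreener.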
PLK1 PBD inh: PLK1 (human) polo-box domain binding inhibition; hit rate 2.8% among 360,000; Potency, µM, most hits filed as inhibitors; AID 720504; Plk1 PBD binding of FITC phosphopeptide, fluorescence polarization; P53350; note: series mostly up to about 57 µM; nearly all actives have a fitted effect of over 65% in size
G9a block: inhibitors of human histone lysine methyltransferase G9a | Q96KQ7 | G9a H3K9 monomethylation, AlphaScreen, 2 h | Potency, µM (series often up to 102 µM), hits mostly inhibitors | hit rate 8.8% among 350,000; note: nearly all actives have a fitted effect of over 75% in size
Target sequence (Q96KQ7 913-1193 limits assumed): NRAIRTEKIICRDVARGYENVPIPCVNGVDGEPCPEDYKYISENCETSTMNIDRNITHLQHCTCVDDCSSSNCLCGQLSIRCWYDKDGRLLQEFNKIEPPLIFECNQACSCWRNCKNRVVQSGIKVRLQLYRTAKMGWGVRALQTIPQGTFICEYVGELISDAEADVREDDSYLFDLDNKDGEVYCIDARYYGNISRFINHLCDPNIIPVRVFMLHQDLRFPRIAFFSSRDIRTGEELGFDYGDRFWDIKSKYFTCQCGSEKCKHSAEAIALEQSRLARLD
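Signal arises when biotinylated H3K9 peptide, once monomethylated, bridges streptavidin donor and antibody-captured acceptor beads. Enzyme at 20 nM was preincubated 15 min with test compounds; peptide 500 nM and SAM 20 uM then reacted for 2 h.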
Hits are given with their value; [ ] = remark or other dose. Unless noted, calls come from the whole dose curve; as a rule, active = well fitted curve in the direction sought with a large enough effect; inconclusive = small, poorly fitted or top-dose-only effect, or another doubt; inactive = no such curve, though single readings can be large; an effect the other way counts as inactive or inconclusive.

For COc1ccc(CNc2ncccn2)cc1OC the results were Sfp inh inactive, Mm-Cpn inhibitor inactive, VDR inhibitor inactive, CCT modulator inactive, PLK1 PBD inh inactive and G9a block inactive.
`COc1ccc(Nc2ncc(C(=O)Nc3cccc(OC)c3)c3ccccc23)cc1` gave VDR inhibitor inactive and G9a block inactive.
`CCC(C)NCCOc1ccc(C(C)(C)c2ccccc2)cc1` (stereo not drawn) gave Sfp inh inactive, Mm-Cpn inhibitor inactive, VDR inhibitor inactive, CCT modulator inactive, PLK1 PBD inh inactive and G9a block 7.9µM.
For COc1ccc(Br)cc1CN1CCN(C(=O)c2ccc(OC)c(OC)c2)CC1 the results were Sfp inh inactive, Mm-Cpn inhibitor inactive, VDR inhibitor inactive, CCT modulator inactive, PLK1 PBD inh inactive and G9a block 16µM.
Screening COC(=O)c1ccc(CSc2nc3c(cnn3-c3ccc(C)cc3)c(=O)[nH]2)o1 returned Sfp inh inactive, Mm-Cpn inhibitor inactive, VDR inhibitor inactive, CCT modulator inactive, PLK1 PBD inh inactive and G9a block inactive.
For CCCOc1ccc(N)cc1N the results were Sfp inh 45µM, Mm-Cpn inhibitor inactive, VDR inhibitor inconclusive, CCT modulator inactive, PLK1 PBD inh inconclusive and G9a block 5µM.
Screening Cc1cc(C)c2nc(-c3ccccn3)cc(C(=O)NCc3ccco3)c2c1 returned Sfp inh 56.2µM, VDR inhibitor inactive, CCT modulator inactive, PLK1 PBD inh inactive and G9a block inactive.
`CCCCCCCCCc1nc2sc3c(c2c(=O)n1NC(=O)c1ccc([N+](=O)[O-])cc1)CC(C)(C)OC3` gave Sfp inh inactive, Mm-Cpn inhibitor inactive, VDR inhibitor inactive, CCT modulator inactive, PLK1 PBD inh inactive and G9a block inconclusive.
CCCCn1c(-c2csc(C(C)C)c2)n[nH]c1=S was read as Sfp inh inactive, Mm-Cpn inhibitor inactive, VDR inhibitor inactive, CCT modulator inactive, PLK1 PBD inh inconclusive and G9a block 4µM.
Screening CCCN(CCC)CCNC(=O)c1nn(C)c2c1CS(=O)(=O)c1ccccc1-2 returned VDR inhibitor inactive and G9a block inconclusive.
For Cc1c(N2C(=O)/C(=C3/C(=O)N(C)c4ccccc43)SC2=S)c(=O)n(-c2ccccc2)n1C the results were Sfp inh inactive, Mm-Cpn inhibitor inactive, VDR inhibitor inactive, CCT modulator inactive, PLK1 PBD inh inactive and G9a block inconclusive.
`CN(C)CC(CCCCC(CN(C)C)C(=O)c1ccccc1)C(=O)c1ccccc1` (stereo not drawn) gave Sfp inh inactive, Mm-Cpn inhibitor inactive, VDR inhibitor inactive, CCT modulator inactive, PLK1 PBD inh inactive and G9a block 50.1µM.
Screening COCCN=C1Sc2nc3c(C)cccc3cc2CN1Cc1ccco1 returned Sfp inh 20µM, Mm-Cpn inhibitor inactive, VDR inhibitor 89.1µM, CCT modulator inactive, PLK1 PBD inh inconclusive and G9a block inactive[2.33 µM].
Screening COc1ccccc1CN1CC[C@@]2(CCCN(C(=O)c3cccn3C)C2)C1 returned Sfp inh inactive, VDR inhibitor inactive and G9a block inactive[12.7 µM].
For COc1ccc(N2C(S)=C(C#N)C(=O)NC2c2ccc(OC)c(OC)c2)cc1 (stereo not drawn) the results were Sfp inh 22.4µM, Mm-Cpn inhibitor inactive, VDR inhibitor 39.8µM, CCT modulator inactive, PLK1 PBD inh inactive and G9a block inconclusive.
CC(=O)c1c(C)[nH]c(C(=O)NCC2CCCCC2)c1C was read as Sfp inh inactive, Mm-Cpn inhibitor inactive, VDR inhibitor inactive, CCT modulator inactive, PLK1 PBD inh inactive and G9a block 39.8µM.
Screening Cc1nn(C(=O)c2c(F)cccc2F)c(C)c1S(=O)(=O)N1CCCCCC1 returned VDR inhibitor inactive and G9a block inactive.
COc1nccnc1NS(=O)(=O)c1ccc(NS(=O)(=O)c2ccc(NC(C)=O)cc2)cc1 was read as Sfp inh inactive, Mm-Cpn inhibitor inactive, VDR inhibitor inactive, CCT modulator inactive, PLK1 PBD inh inactive and G9a block inactive.
`COc1ccc(N(Cc2cccs2)C(=O)c2ccc(Br)o2)cc1` gave VDR inhibitor inactive and G9a block inactive.
CCC1CCC(N2CCN(c3ccc([N+](=O)[O-])cc3)CC2)CC1 (stereo not drawn) was read as Sfp inh inactive, Mm-Cpn inhibitor inactive, VDR inhibitor inactive, CCT modulator inactive and PLK1 PBD inh inactive.
Cc1cc(C)c(NC(=O)CN2CCN3CCCC3C2)c(C)c1 (stereo not drawn) was read as Sfp inh inactive, Mm-Cpn inhibitor inactive, VDR inhibitor inactive, CCT modulator inactive, PLK1 PBD inh inactive and G9a block 11.2µM.
O=c1c2ccccc2sn1-c1cc(S(=O)(=O)N2CCOCC2)ccc1N1CCCC1 was read as Sfp inh 0.2µM, Mm-Cpn inhibitor inactive, VDR inhibitor inconclusive, CCT modulator inactive, PLK1 PBD inh 3µM and G9a block inconclusive.
Screening O=C(CCSc1nnc2scc(-c3ccccc3)n12)NCc1ccc2c(c1)OCO2 returned Sfp inh inactive, Mm-Cpn inhibitor inactive, VDR inhibitor inactive, CCT modulator inactive, PLK1 PBD inh inactive and G9a block inactive.
Screening CC(C)(SC(=S)N1CCCCCC1)C(=O)O returned Sfp inh 79.4µM, Mm-Cpn inhibitor inactive, VDR inhibitor inactive, CCT modulator inactive and PLK1 PBD inh inconclusive.
`Cc1ccc(C(=O)NC(=S)NNC(=O)COc2ccccc2C)cc1` gave Sfp inh inactive, Mm-Cpn inhibitor inactive, VDR inhibitor inactive, CCT modulator inactive, PLK1 PBD inh inactive and G9a block 3.5µM.
For COc1cc(O)c2c(c1)OC(c1ccc(O)cc1)CC2=O (stereo not drawn) the results were Sfp inh inactive, VDR inhibitor 50.1µM, CCT modulator inactive, PLK1 PBD inh inactive and G9a block inactive.
Screening CC(OC(=O)c1cc(=O)[nH]c2ccccc12)C(=O)Nc1ccccc1F (stereo not drawn) returned Mm-Cpn inhibitor inactive, VDR inhibitor inactive, CCT modulator inactive, PLK1 PBD inh inactive and G9a block 32µM.
Screening COc1cc(Br)cc(CN2CCN(C/C=C/c3ccccc3)CC2)c1O returned Sfp inh inactive, Mm-Cpn inhibitor inactive, VDR inhibitor inactive, CCT modulator inactive, PLK1 PBD inh inactive and G9a block 40µM.
O=C(Nc1ccc(S(=O)(=O)Nc2nccs2)cc1)c1nn(-c2ccccc2)ccc1=O was read as Sfp inh inactive, Mm-Cpn inhibitor inactive, VDR inhibitor inactive, CCT modulator inactive, PLK1 PBD inh inconclusive and G9a block 22µM.
Screening CCOc1ccc(NC(=O)CSc2oc(-c3ccc(C)cc3)nc2S(=O)(=O)c2ccc(C)cc2)cc1 returned VDR inhibitor inactive and G9a block inactive.
Screening Cc1ccc(Sc2ccc(N3CCC(C(=O)Nc4ccc(Cl)cc4)CC3)nn2)cc1 returned VDR inhibitor inactive and G9a block inactive.
